Laboratory results: PubChem BioAssay AID1241 (SRMLSC, 2008)
About 840 (70%) of roughly 1,200 compounds were called active. The rule behind the calls is not given here. The set was probably picked from earlier hits. Not all results are given here. Entries with a potency or affinity are not part of this list.

Experiment: compounds inducing NF-kB luciferase expression – cell-based, SH-SY5Y, dose response (AID 1241)
Details: SH-SY5Y NF-kB promoter luciferase reporter; series mostly up to 30 µM; fold induction over control: at the top concentration

Fold induction over control, inactive:
Oc1ccc(-c2csc(Nc3ncccn3)n2)cc1O 5.94, CC(C)(C)c1ccc(OCCn2ccccc2=O)cc1 12.2, COc1ccc2oc(C(=O)c3ccccc3)c(N)c2c1 12, COc1ccc2[nH]c(-c3cccc(F)c3)cc(=O)c2c1 4.64, COc1ccc(C(=S)Nc2ccc(N(C)C)cc2)cc1 11.3, Cc1nc(-c2ccccc2)sc1-c1ccnn1C 12, Nc1ccccc1C#Cc1ccccc1 14.8, CCOC(=O)c1c(C)oc2c1c(C(c1cccnc1)N1CCCCC1)c(O)c1ccccc12 (stereo not given) 8.46 [at 15 µM], O=C(Nc1ccc(Cl)cc1F)c1ccccc1Br 8.66, CCOC(=O)c1cnc(SCCc2ccccc2)nc1N 10, O=C(O)c1cccc(N=NN2CCCCCC2)c1 14.9, O=C(O)c1cc(N/N=C/C=C/c2ccccc2)ccc1Cl 13, COc1ccccc1OCCN1CSC(=S)N(C)C1 0.41, CC(C)(C)c1ccc(/C=N/Nc2cccc(C(=O)O)c2)cc1 19.6, O=C(O)/C=C\C(=O)Nc1ccccc1C#Cc1ccc(Br)cc1 2.97, Cc1ccccc1Nc1nc2ccccc2s1 10.2, N=c1c(C(=O)NCc2ccccc2)cc2c(=O)n3ccccc3nc2n1Cc1ccco1 0.59, O=C(/C=C/Nc1cccc([N+](=O)[O-])c1)c1cccs1 9.94, CCOc1ccc(NC(=O)c2ccccc2O)cc1 11.3, Cc1ccc(C(=O)N/N=C2\CCc3ccccc32)c(C)c1 9.87, CCCSc1nsc(NC(=O)CCC)n1 10.6, S=C(c1ccc(-c2ccc(Br)cc2)o1)N1CCCCC1 8.44, Nc1ncn(CC(=O)c2ccccc2)n1 1.01, CCc1ccc(C(=O)NC(=S)Nc2ccc3c(c2)OCCO3)cc1 11.4, COc1ccc(-c2nnc(SC(C)C(=O)Nc3cccc(Cl)c3)o2)cc1 (stereo not given) 12, Cc1ccc(C(=O)/C=C/Nc2cccc([N+](=O)[O-])c2)o1 6.5, Cc1ccc(C(=O)CCNc2ccc(F)c(Cl)c2)o1 5, COc1cccc(-c2noc(-c3cccnc3)n2)c1 11.6, Cc1[nH]n(C(N)=S)c(=O)c1N=Nc1ccc2ccccc2c1 10.5, Cc1nn(-c2ccccc2)c(N)c1N=Nc1ccccc1 12.4, Nc1nc(Nc2cccc(F)c2)nc2ccccc12 13.6, COc1ccc(C2=NN(C(C#N)c3ccc(OC)c(OC)c3)C(c3ccccc3)C2)cc1 (stereo not given) 2.52, Cc1cc2nc(-c3cccnc3SCC(=O)NCc3ccco3)[nH]c2cc1C 6.42, COc1cc(/C=C/C(=O)CC(=O)/C=C/c2ccc(O)c(OC)c2)ccc1O 1.1, COC(=O)CCCSc1nccn1-c1ccccc1 1.03, Cc1ccc(/C=C/C(=O)Nc2ccccc2C(N)=O)cc1 9.69, O=C(/C=C/Sc1ccccc1)c1ccc(Cl)cc1 12.1 [at 15 µM], CC(=Nc1cccc(C)c1)c1sc2ccccc2c1O 12.8, Oc1ccc(-c2csc(-c3ccccc3)n2)cc1O 5.21, COC(=O)c1cc(-c2c(C)nn(-c3ccccc3)c2C)n[nH]1 1.72, Cc1ccc(C(=O)Nc2cccc(C(=O)O)c2)cc1 11.4, O=C(NC1CCCC1)c1cc(-c2cccs2)on1 27, COc1ccc(C(=O)Nc2cccc(OC)c2)cc1 10.8, O=C(NCCn1ccc2ccccc21)c1ccc2c(c1)OCO2 10.7, N/C(=N\OC(=O)c1ccc2c(c1)OCO2)c1ccc(Cl)cc1 5.91, O/N=C/c1ccc(OCc2ccccc2)c(Br)c1 12.7, Cc1ccc(COc2ccc(/C=N/O)cc2)cc1 13.4, O=C(CCSc1ccc(Cl)cc1)Nc1cccnc1 1.4, COc1ccc(/C(N)=N/OC(=O)CSc2ccccc2)cc1 12.8, O=C(NCCc1ccccc1)c1cc(-c2ccco2)on1 13, Cc1ccc(O)c(/C=N/NC(=O)c2[nH]ncc2Br)c1 10.8, CCCc1noc(-c2ccc(-c3ccccc3)cc2)n1 11.4, CCOC(=O)c1c(C)[nH]c(C(=O)Nc2ccc3c(c2)OCO3)c1C 11.5, CCOC(=O)c1cc(C(=O)Nc2ccccc2F)nn1C 11.2, CCOC(=O)c1c(NC(=O)CC(C)C)sc(C(C)=O)c1C 2.09, CC(=O)Nc1ccc(N=Nc2ccccc2)cc1 12.1, COc1cccc(C(=O)Oc2ccccc2/C=C\C(=O)c2cc3ccccc3o2)c1 1.16, COc1ccc2cc(CCNC(=O)c3cccs3)c(=O)[nH]c2c1 8.36, O=C(/C(=C/c1ccc(Cl)cc1)c1nc2ccccc2[nH]1)c1ccccc1 0.3, CCOC(=O)C1=C(c2ccccc2)O/C(=C(/C#N)C(F)(F)F)S1 8.68 [at 7.5 µM], COc1ccc(-c2cnn3c(N)c(S(=O)(=O)C(C)(C)C)cnc23)cc1 1.32, Cc1ccc(-c2nc3ccccc3s2)cc1NC(=S)NC(=O)c1ccccc1 4.53, CCc1nc2ccc(C(=O)O)cc2nc1CC 2.38, CCOc1ccc(NC(=O)c2nsc(Cl)c2Cl)cc1 9.51, O=C(OCC(=O)N1CCOCC1)c1ccccc1Cc1ccccc1 9.68, CC(C)(C)c1ccc(NC(=O)Nc2ccc(OCC(=O)N3CCOCC3)cc2)cc1 8.14, CCc1ccc(NC(=O)c2ccc3ncsc3c2)cc1 9.12, CCc1ccc(NC(=O)c2cc(C(C)C)on2)cc1 12.1, Cc1nc2ccc(NC(=O)Cc3ccccc3F)cc2s1 8.01, O=C(O)c1ccc(-c2nc(-c3ccc(Cl)cc3)cs2)cc1 12.6, O=C(c1ccccc1)c1cnc(-c2ccccc2)s1 12.3, Oc1ccc2c(c1)oc1cc(O)ccc12 6.53, CN=c1scc(C)n1/N=C/c1cc(Br)c(O)c(Br)c1 1.35, O=C(OCC(F)(F)F)c1cccc(COc2ccc3ccccc3c2)c1 12.3, COc1ccc(C(=O)OCCc2ccc(O)cc2)cc1 13.5, COc1ccc(OCc2cccc(C(=O)Nn3cc([N+](=O)[O-])cn3)c2)cc1 7.14, O=C(COC(=O)C1CCCCC1)Nc1ccc([N+](=O)[O-])cc1 1.09, Cc1cccn2cc(-c3ccc(Cl)cc3)nc12 11.2, Cc1ccc(Nc2n[nH]c(C)c2[N+](=O)[O-])c(C)c1 2.95, CC(=O)c1cc(NC(=O)c2ccccc2)c(=O)oc1C 1.02, CCOC(=O)c1sc(NC(=O)c2ccccc2OC)nc1C 2.62, Cc1ccn2cc(CSc3ccccc3)nc2c1 11.4, CCSc1nnc(NC(=O)c2ccc(C)cc2)s1 9.12, Cc1nc(N2CCCCC2)c2c(-c3cccs3)csc2n1 1.02, Cc1ccc(-c2cc(-c3ccccc3C)[nH]n2)c(O)c1 15.7, Cc1ccc(C(=O)Oc2oc(-c3ccco3)nc2C=Nc2ccc(Cl)cc2)cc1 13.7, O=c1[nH]c(-c2ccco2)nc2sc3c(c12)CCCC3 12.5, c1ccc(-c2ccc(-c3nc(-c4cccnc4)no3)cc2)cc1 9.39, CC(=O)Nc1ccc2oc(-c3ccccc3)nc2c1 13.2, C=CCSC(=C(C#N)C#N)c1cc2c([nH]1)CCCC2 4.8, Cc1ccc(-n2c(C)cc(C(=O)CSc3nncs3)c2C)cc1 8.62, Cc1ccc(C(=O)/C=C/c2cn(CN3CCN(C)CC3)c3ccccc23)cc1 10.2, OCCC1CN(Cc2ccc3nsnc3c2)CCN1C1CCCC1 (stereo not given) 1.05, C/C(=N\OC(=O)NC(C)C)c1sc(-c2ccc(Cl)cc2)nc1C 2.38, C/C(=N\O)c1sc(-c2ccccc2)nc1C 11.8, Cc1ccc(Nc2nc3ccccc3[nH]2)nc1 7.12, Cc1ccc2c(c1)C(=NC1CCCCC1)c1cc3ccccc3nc1-2 10.2 [at 15 µM], Cc1ccccc1C(=O)Nc1cccc(NC(=O)Cn2cnc3c(=O)n(C)c(=O)n(C)c32)c1 1.64, CCOC(=O)c1cc(C(=O)Nc2cccc(C)c2)nn1C 13.1, CCc1ccc(NC(=O)c2onc(C)c2Cl)cc1 11.8, N/C(=N\OC(=O)c1ccc(Br)cc1)c1ccccc1 6.72, COc1ccccc1C(=O)O/N=C(\N)c1ccc(Cl)cc1 7.26, Cc1ccc(/C(N)=N/OC(=O)c2ccc(F)cc2)cc1 5.54, N/C(=N\OC(=O)c1ccccc1Cl)c1cccnc1 8.85, Cc1cc(/C=N/NC(N)=S)c(C)n1-c1ccc(Cl)c(Cl)c1 4.51, COc1cccc(C(=O)Nc2ccc(C3CC3(Cl)Cl)cc2)c1 (stereo not given) 7.84, Cc1onc(-c2c(F)cccc2Cl)c1C(=O)OCn1nnc2ccccc2c1=O 1.99, COc1c(Cl)cc(Cl)cc1/C=C/C(=O)c1ccc(NC(=O)c2cccs2)cc1 15.2 [at 15 µM], Cc1ccc(Nc2n[nH]c(C)c2[N+](=O)[O-])cc1C 12.6, Oc1cccc2ccc(/C=C/c3c(F)cccc3Cl)nc12 8.92, COc1cc(NC(=O)CSc2nc3ccccc3cc2C)c(C(=O)O)cc1OC 1.1, O=C(CCc1nnc(CCCc2ccccc2)o1)NC(C1CC1)C1CC1 8.51, N/C(=N\OC(=O)COc1cc(Cl)c(Cl)cc1Cl)c1ccccn1 12.6, N/C(=N\OC(=O)Cc1cccc2ccccc12)c1ccccn1 3.49, N#Cc1cc2ccccc2nc1SCc1ccccn1 9.71, Clc1ncccc1-c1nnn(-c2ccccc2)n1 11.5, Fc1ccc(-n2nnc(-c3cccnc3Cl)n2)cc1 12.6, Cc1csc(NC(=O)NC2(C(F)(F)F)Oc3ccccc3O2)n1 3.83, CC(C)c1ccc(NC(=O)c2csnn2)cc1 12.2, CC(=O)Nc1ccc(N=Nc2ccc(O)cc2)cc1 14.6, Cc1ccc(NC(=O)Nc2ccc3c(c2)nc(C)n3C)cc1 11.6, COc1ccc(NC(=O)c2noc3c2CCCCC3)cc1 11.6, CS(=O)(=O)c1ccc(C(=O)OCc2nnc(-c3ccc(Cl)cc3)o2)cc1[N+](=O)[O-] 1.33, Cc1nn(C)cc1/C=C/C(=O)c1cccs1 12.8, COc1ccc(/C=C/C(=O)c2ccccc2)c(OC)c1 15.5
